Assay [1] in a line: NCI Yeast Anticancer Drug Screen. Data for the rad50 strain (AID 155).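 Note: 0% = growth of vehicle-only cultures of the same strain.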 The settings on record: S. cerevisiae rad50 strain growth inhibition; at 50.0 µM; stronger effect = higher value. Summed up: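 Growth of the mutant yeast was measured after compound exposure and referenced to vehicle-treated cultures.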
Assay [2] in a line: NCI Yeast Anticancer Drug Screen. Data for the mec2-1 strain (AID 157). The note with it: S. cerevisiae mec2-1 strain, at 50.0 µM, stronger effect = higher value. In outline:
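Vehicle-treated cultures served as reference for growth inhibition of compound-exposed mec2-1 yeast.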

The nature of assay [3]: NCI Yeast Anticancer Drug Screen. Data for the sgs1 mgt1 strain (AID 161).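 Note: 0% = growth of cultures given vehicle only.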 The note with it: S. cerevisiae sgs1 mgt1 strain, at 50.0 µM, stronger effect = higher value. In outline:
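Inhibition of yeast growth, normalised to vehicle-treated controls, is reported for a strain bearing genetic alterations in DNA damage repair.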

Assay [4] is described as follows: NCI Yeast Anticancer Drug Screen. Data for the cln2 rad14 strain (AID 165).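 Note: 0% = growth equal to vehicle treated cultures.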 The settings on record: S. cerevisiae cln2 rad14 strain, at 50.0 µM, stronger effect = higher value. Summed up: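 Each compound was tested on cln2 rad14 yeast. Inhibition of growth was calculated against vehicle-exposed controls.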
Assay [5] in a line: NCI Yeast Anticancer Drug Screen. Data for the bub3 strain (AID 167). The settings on record: S. cerevisiae bub3 mutant strain, at 50.0 µM, stronger effect = higher value. In outline:
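Whole-cell yeast assay. The mutant strain was incubated with compounds, and growth inhibition was determined by comparison with vehicle-treated cells.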

The nature of assay [6]: NCI Yeast Anticancer Drug Screen. Data for the mlh1 rad18 strain (AID 175). The settings on record: S. cerevisiae mlh1 rad18 strain growth inhibition; at 50.0 µM; stronger effect = higher value. Summed up: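 Vehicle-treated cultures served as the reference for growth inhibition in a yeast strain carrying DNA damage repair alterations exposed to each compound.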

Consider 21 compounds from PubChem BioAssay (NCI).

Each structure is given as a SMILES string. About 79,000 compounds went through this panel and 15% of them were active in at least one assay; those are over-represented in the sample as a whole. Values without a mark were called inactive. Calls of active or inactive are those of the source. Cut-off read from the data, not from the text of the source: active = growth inhibition above about 70%; inactive = the rest.

Regarding `NCC(=O)c1c[nH]c(=O)[nH]c1=O`, the growth inhibition in assay [1] was -8.85%; in assay [2], -5.05%; in assay [3] it was -12.2%; in assay [4], -42.5%; in assay [5], -10.3%; in assay [6], 4.4%.

With `Cc1c([N+](=O)[O-])cc(C(C)C)c(O)c1[N+](=O)[O-]`, the growth inhibition in assay [1] is 14.8%; in assay [2] it was 25.3%; in assay [3], 27.9%; in assay [4] it was -6%; in assay [5] it was -9.5%; in assay [6], 66.2%.

Regarding `Cc1ccc(C2(C(=O)O)CC2)cc1`, the growth inhibition in assay [1] is -3.2%; in assay [2] it was -25.7%; in assay [3], 12.3%; in assay [4], 21.4%; in assay [5], -13.8%; in assay [6] it was 5.15%.

In the case of `CCC(/C=N\NC(=O)CCCC(=O)N/N=C/C(CC)CC)CC`, the growth inhibition in assay [1] is -0.5%; in assay [2] it was -8.5%; in assay [3] it was -18.6%; in assay [4], 5.65%; in assay [5], 5.8%; in assay [6], -0.35%.

`O=C(c1c(F)c(F)c(F)c(F)c1F)n1c(=O)[nH]c2ccccc21`: the growth inhibition is -18.2% in assay [1]; 13.2% in assay [2]; -10.2% in assay [3]; -12.1% in assay [4]; 23.3% in assay [5]; -27.4% in assay [6].

In the case of `NC(=S)N/N=C/c1ccc2c(c1)OCO2`, the growth inhibition is 1.55% in assay [1]; 25.8% in assay [2]; 9% in assay [3]; 47.4% in assay [4]; 22.9% in assay [5]; 13.1% in assay [6].

`c1ccc2cc(N=NNc3ccc4ccccc4c3)ccc2c1`: the growth inhibition in assay [1] was 63.6%; in assay [2], -4.1%; in assay [3], 27.9%; in assay [4], -30.6%; in assay [5], 47.5%; in assay [6], 74% (active).

As to `COc1ccc(NC(=O)CC(=O)N/N=C(/C)c2cc3cc(N=Nc4ccccc4Cl)ccc3oc2=O)cc1`, the growth inhibition is 11.3% in assay [1]; 14.2% in assay [2]; 24.1% in assay [3]; 34% in assay [4]; -11.8% in assay [5]; -10.2% in assay [6].

On to `O=C(Nc1nc2ncn(CCNCCn3cnc4nc(NC(=O)c5ccccc5)[nH]c(=O)c43)c2c(=O)[nH]1)c1ccccc1`, for which the growth inhibition in assay [1] was -10.2%; in assay [2] it was 14.1%; in assay [3], 17.5%; in assay [4], 25.9%; in assay [5], 16.8%; in assay [6], 17%.

For `CCCCN=C=NCCC[N+](C)(C)C`, the growth inhibition in assay [1] was 0.4%; in assay [2] it was 7.2%; in assay [3], 0.9%; in assay [4], 10%; in assay [5] it was 2.8%; in assay [6] it was 8.2%.

As to `O=C(N=Nc1c(O)[nH]c2c(Cl)cc(Cl)cc12)C(=O)Nc1cccc(C(F)(F)F)c1`, the growth inhibition in assay [1] was -8.85%; in assay [2], -14%; in assay [3] it was -24.6%; in assay [4], 13.8%; in assay [5] it was -23.8%; in assay [6], -14%.

In the case of `Brc1ccccc2cc(-c3ccccc3)nc1-2`, the growth inhibition in assay [1] is 54.9%; in assay [2], 30.5%; in assay [3], 34.5%; in assay [4], 19.9%; in assay [5], 37.2%; in assay [6], -7%.

For the compound `N#CC1CCCCCC1`, the growth inhibition in assay [1] is 0.8%; in assay [2], -12.4%; in assay [3] it was 5.7%; in assay [4], 2.6%; in assay [5], 8.15%; in assay [6], 5.85%.

As for `COc1cc(C(SCc2ccccc2)SCc2ccccc2)ccc1O`, the growth inhibition was 28.6% in assay [1]; 12.2% in assay [2]; 30.9% in assay [3]; 28.6% in assay [4]; 17.4% in assay [5]; 28.6% in assay [6].

For `COC(=O)c1cc2cccn2cn1`, the growth inhibition in assay [1] was -5.9%; in assay [2], -11.3%; in assay [3] it was -13.2%; in assay [4], -27.4%; in assay [5] it was -27.9%; in assay [6] it was -8.85%.

For the compound `Nc1nnc(-c2cccc(-c3nnc(N)o3)c2)o1`, the growth inhibition in assay [1] is -13.5%; in assay [2] it was -24.6%; in assay [3], -9.8%; in assay [4] it was -41.4%; in assay [5], -6.5%; in assay [6], -15.1%.

With `NC(=S)NN/C=C(\C=Nc1ccccc1)[N+](=O)[O-]`, the growth inhibition in assay [1] is 8.15%; in assay [2] it was -3.3%; in assay [3], 4.15%; in assay [4], 0.4%; in assay [5], 0.15%; in assay [6], 1%.

Consider `Cc1ccc2nc(CN(CCO)CCO)cc(=O)n2c1`, for which the growth inhibition is 34.4% in assay [1]; 4.95% in assay [2]; 40.5% in assay [3]; 4% in assay [4]; 26.6% in assay [5]; 28.4% in assay [6].

On to `C[N+]1(C)C2CC(=O)CC1C1CC12` (stereo unspecified), for which the growth inhibition in assay [1] was -10.2%; in assay [2], 7.4%; in assay [3], 4.55%; in assay [4], -2.15%; in assay [5], 12.1%; in assay [6], -16%.

As to `Oc1cccc(CCc2ccccn2)c1`, the growth inhibition in assay [1] was -2.45%; in assay [2], 0.85%; in assay [3], -11.3%; in assay [4], -24.3%; in assay [5], -3.85%; in assay [6], -4.05%.

Turning to `C1=N/C=C\C=C/c2ccc[n+](CCCCC[n+]3ccccc3-c3ccccn3)c21`, the growth inhibition is 81.5% (active) in assay [1]; 63.5% in assay [2]; 86.8% (active) in assay [3]; 63.1% in assay [4]; 36.7% in assay [5]; 75.2% (active) in assay [6].
